Source: PubChem BioAssay
A number with no mark means an inactive call. Calls of active or inactive are those of the source. Unless noted, no stated cut-off is given here; in the data, active means inhibition above about 25%; inactive means the rest.

Experiments:
[1] = target: Nuclear receptor coactivator 1 (Homo sapiens) (UniProt Q15788); experiment: SRC1 coactivator transcriptional activity inhibitors, confirmation, cell-based, luminescence, quadruplicate (AID 588820;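 active means mean inhibition above 46.68%, the untreated control wells mean plus 3 SD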;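 further: 0% = DMSO wells and 100% = gossypol 36 µM treated wells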); conditions: HEK293 GAL4-SRC1 luciferase reporter, at 3.6 µM, hits give high values
Nuclear receptor coactivator 1 (Homo sapiens), sequence (Q15788 whole entry, looked up, the tested form may be a part): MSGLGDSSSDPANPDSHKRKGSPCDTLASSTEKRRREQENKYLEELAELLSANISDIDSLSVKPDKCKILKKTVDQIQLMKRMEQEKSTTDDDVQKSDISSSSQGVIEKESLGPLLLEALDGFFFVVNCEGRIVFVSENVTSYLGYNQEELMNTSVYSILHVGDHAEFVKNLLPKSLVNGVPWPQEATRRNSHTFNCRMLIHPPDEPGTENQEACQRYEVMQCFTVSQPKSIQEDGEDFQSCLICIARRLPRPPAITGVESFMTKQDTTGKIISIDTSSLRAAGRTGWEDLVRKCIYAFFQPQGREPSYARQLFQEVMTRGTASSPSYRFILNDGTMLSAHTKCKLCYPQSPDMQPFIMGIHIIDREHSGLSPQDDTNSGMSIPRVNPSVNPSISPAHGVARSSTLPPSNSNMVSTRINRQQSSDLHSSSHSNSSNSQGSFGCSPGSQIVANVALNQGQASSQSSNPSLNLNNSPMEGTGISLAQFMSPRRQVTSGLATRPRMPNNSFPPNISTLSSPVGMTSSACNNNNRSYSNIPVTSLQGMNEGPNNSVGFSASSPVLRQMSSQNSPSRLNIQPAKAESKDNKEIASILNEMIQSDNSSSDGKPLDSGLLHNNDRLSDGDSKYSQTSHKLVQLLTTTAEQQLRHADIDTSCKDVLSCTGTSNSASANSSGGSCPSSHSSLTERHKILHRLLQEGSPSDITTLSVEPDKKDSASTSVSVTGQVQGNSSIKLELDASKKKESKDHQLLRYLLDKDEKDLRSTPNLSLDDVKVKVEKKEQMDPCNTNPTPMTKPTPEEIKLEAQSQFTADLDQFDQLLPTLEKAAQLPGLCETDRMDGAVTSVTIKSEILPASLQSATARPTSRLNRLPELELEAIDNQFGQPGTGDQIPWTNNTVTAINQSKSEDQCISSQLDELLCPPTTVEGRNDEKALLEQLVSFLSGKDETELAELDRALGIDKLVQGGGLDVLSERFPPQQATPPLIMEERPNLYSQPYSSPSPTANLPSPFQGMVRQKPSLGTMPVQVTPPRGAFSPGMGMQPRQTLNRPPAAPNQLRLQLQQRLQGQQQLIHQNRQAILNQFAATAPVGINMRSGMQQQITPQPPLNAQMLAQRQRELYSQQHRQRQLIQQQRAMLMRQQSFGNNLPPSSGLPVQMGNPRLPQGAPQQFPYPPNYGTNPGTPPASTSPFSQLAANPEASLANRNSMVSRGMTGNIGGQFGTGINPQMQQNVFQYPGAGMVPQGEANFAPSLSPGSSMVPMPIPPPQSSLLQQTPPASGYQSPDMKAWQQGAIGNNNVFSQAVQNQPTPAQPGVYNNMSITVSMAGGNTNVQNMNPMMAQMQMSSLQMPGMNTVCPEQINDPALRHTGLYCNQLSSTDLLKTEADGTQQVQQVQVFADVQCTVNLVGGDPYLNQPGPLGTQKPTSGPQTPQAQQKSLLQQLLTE

[2] = VP16 transactivation inhibitors, counter-screen for SRC1 inhibitor project, cell-based, luminescence, high throughput (AID 588824); conditions: cell-based VP16 transactivation luciferase luminescence; at 3.6 µM; hits give high values

SMILES | inhibition [1] | inhibition [2]
COc1ccc(-c2nnc(NC(=O)CSc3ccccc3)s2)cc1OC | 1.2% | -8.89%
COc1ccc(-n2c(NNC(C)=O)nc3sc4c(c3c2=O)CCCC4)cc1 | 23.4% | 31.6% (active)
C=C1CCC[C@]2(C)C[C@H]3OC(=O)C(CN4CC(C)OC(C)C4)[C@H]3C[C@@H]12 (stereo not given in full) | -0.94% | 2.96%
CCc1ccc(-c2nnn(CCC(=O)OC)n2)cc1 | -2.93% | 9.9%
COc1ccccc1CN(Cc1nc2ccccc2c(=O)[nH]1)S(=O)(=O)c1ccc2ccccc2c1 | -20.3% | -11.3%
COc1ccc2sc3c(=O)[nH]c4ccccc4c3c2c1 | 55% (active) | 41.4% (active)
CCOc1cccc(C(=O)Nc2nc(-c3ccc(S(=O)(=O)N4CCOCC4)cc3)cs2)c1 | -29.3% | -6.23%
CCc1ccc(NC(=O)C2CCN(S(=O)(=O)c3ccc4c(c3)CC(C)N4C(C)=O)CC2)cc1 (stereo not given) | -7.12% | 12.7%
Cc1c(C(=O)N/N=C/C(C)C)[nH]c2ccc([N+](=O)[O-])cc12 | 17.2% | 14.8%
O=C(CSc1nc(C2CC2)nc2ccccc12)Nc1cccc(O)c1 | -0.77% | 1.43%
O=C(OCC(=O)N1CCN(S(=O)(=O)c2ccc(Cl)cc2)CC1)c1cccc(OC(F)F)c1 | -50.5% | -5.85%
O=C(CCCCC(=O)NN=Cc1ccccc1O)NN=Cc1ccccc1O | 37.3% | 39% (active)
Nc1c(Cl)ncnc1NCCc1ccc(O)cc1 | -6.45% | 27.9% (active)
COc1ccc(OCCN2CCN(C(=O)c3ccc(OC(F)F)c(OC)c3)CC2)cc1 | 2.42% | 2.73%
CC1CCc2c(sc3ncnc(N4CCOCC4)c23)C1 (stereo not given) | 40% | 26.6% (active)
CCNC(=O)C1(C)CCCN(Cc2ccc3ccccc3c2Br)C1 (stereo not given) | 11% | 13.3%
CN(C)C(=O)c1cccc(-c2cnc3cccnn23)c1 | -7.49% | 7.53%
CN(C1CCCCC1)S(=O)(=O)c1ccc(NC(=O)C2CCCCC2)cc1 | -0.79% | 11%
O=C(Nc1ccc(Oc2ccccc2)cc1)c1ccc2sc([C@H]3C[C@H](O)[C@@H](CO)O3)nc2c1 | -13.8% | 19.3%
CCOc1ccc(-c2[nH]ncc2-c2ccc(Cl)cc2)c(O)c1 | -8.3% | 3.27%
COc1ccc(C2c3cc(OC)c(OC)cc3CCN2S(C)(=O)=O)cc1OC (stereo not given) | 9.85% | 9.73%
CCCN(CCC)CCCNC(=O)c1cn(C)c2ccc(S(=O)(=O)N(C)C3CCCCC3)cc2c1=O | -13.7% | -9.68%
CCCn1ncc(/C=N/O)c1C | 12.8% | 25.9% (active)
CSCCC(NC(=O)c1ccco1)C(=O)OCC(=O)N(Cc1ccccc1)C(C)(C)C (stereo not given) | -15.8% | -3.79%

SMILES | inhibition [1] | inhibition [2]
COc1cc(NC(=O)c2cc3cccc(OC)c3o2)cc(C(=O)Nc2cccc(C(F)(F)F)c2)c1 | -23.9% | 18.4%
NS(=O)(=O)c1ccc(Nc2nc(-c3cccnc3)cs2)cc1 | 15.8% | 11.7%
CS(=O)(=O)c1ccc(NC(=O)CCN2C(=O)C3CCCCC3C2=O)cc1 (stereo not given) | -9.83% | -10.5%
Cc1cccc(-n2ncc3c2CCCC3NC(=O)CCN2CCCCO2)c1C (stereo not given) | -0.83% | -2.39%
O=C1c2cccc(NCCCNCCO)c2C(=O)c2cccc(NCCCNCCO)c21 | 7.28% | 16.3%
Cc1ccc(CNc2nc(-c3cccs3)nc3ccccc23)cc1 | -2.3% | 14.8%
COc1ccccc1NC(=O)Cn1c(C)cc(=O)c2cccc(OC)c21 | -24.2% | 4.63%
O=C(COC(=O)C1CCN(c2ccc(C(F)(F)F)cn2)CC1)NCc1cccc(Cl)c1 | 1.02% | -3.36%
COC(=O)C1CCCCN1C(=O)c1cc(COc2cccc3cnccc23)on1 (stereo not given) | 30.8% | 43.3% (active)
O=C(CN1C(=O)COc2ccccc21)Nc1ccccc1F | -26% | 1.99%
Cc1ccc(N2C(N)=C(C#N)C3(C(=O)N(C)c4ccccc43)C3=C2CC(C)(C)CC3=O)cc1Cl (stereo not given) | 3.57% | 14.7%
CCc1nc(Nc2ccncc2)c2oc3ccccc3c2n1 | 12.3% | 12%
O=C(COC(=O)COc1ccccc1)NCCc1ccccc1 | -16.7% | -1.43%
O=C(COc1ccc([N+](=O)[O-])cc1)Nc1ccccc1C(=O)NC1CC1 | 2.87% | -1.57%
Cc1cc(NC(=O)C(Cl)c2ccccc2)no1 (stereo not given) | -11.5% | 3.89%
COc1ccc(Nc2ncnc3ccc(C)cc23)cc1 | 26.8% | 15.7%
CSC1=NCCCN1C(=O)c1c(-c2ccccc2Cl)noc1C | 0.66% | -14.8%
CCOC(=O)N1CCN(C(=O)c2cc(-c3ccncc3)nc3ccccc23)CC1 | -21.2% | 3.82%
CCOc1ccc(NC(=O)CN(C)C(=O)C2CCN(c3ncnc4sc(C)c(C)c34)CC2)cc1OCC | 0.38% | 3.14%
COc1cc(/C=N/NC(=O)NC23CC4CC(CC(C4)C2)C3)ccc1OCC(N)=O | -24.7% | -17.2%
N#CC1(NC(=O)CSc2nnc(-c3ccccc3F)o2)CCCCC1 | -24.1% | -10.4%
O=c1cc(N2CCN(c3ccccc3Cl)CC2)[nH]c(=O)n1Cc1ccc(F)cc1 | -4.06% | 16.8%
COc1ccc(OC)c(/C=N/NC(=O)c2cc3c(OC)cccc3[nH]2)c1 | -19.2% | -10%
COCCOc1ccc(C(F)(F)F)cc1NC(=O)c1ccc(C(F)(F)F)cc1 | 6.49% | 3.69%

SMILES | inhibition [1] | inhibition [2]
CN(C(=O)COC(=O)c1ccc2[nH]c3c(c2c1)CCCC3)C1CCS(=O)(=O)C1 (stereo not given) | -0.53% | -0.75%
COc1ccc2cc(/C=N/NC(=O)c3ccc(CN(c4ccc(C)c(C)c4)S(C)(=O)=O)cc3)c(Cl)nc2c1 | -4.08% | 20.7%
Cc1ccc(C(=O)NCCn2cc(SCC(=O)Nc3cc(C)on3)c3ccccc32)cc1 | 0.49% | -11.3%
CCOC(=O)C(=O)NNc1ccc(F)cc1 | -25.9% | -4.08%
COc1ccccc1OCCn1c(C)c(C=O)c2ccccc21 | 10.8% | 8.95%
Cc1ccc(C(=O)NC2CCCc3c2cnn3-c2ccc(F)cc2F)cn1 (stereo not given) | -17.5% | 27.2% (active)
CC(=O)c1cc2c(C)cc(=O)oc2cc1O | 19.4% | 6.17%
Cc1nnc(N2CCCC(C(=O)NCc3ccc(OC(C)C)cc3)C2)c2nn(-c3ccccc3)c(C)c12 (stereo not given) | -12.5% | -13.1%
O=C(NC(=S)NCC1CCCO1)c1ccccc1[N+](=O)[O-] (stereo not given) | -12.7% | -12%
CN(C(=O)c1cccc(NC(=O)Cc2ccc(NC(=O)C3CCCN(C(=O)CCc4ccccc4)C3)cc2)c1)C1CCCC1 (stereo not given) | -3.52% | 19.6%
CCOP(=O)(OCC)C(NC(=O)c1cccs1)c1ccccc1 (stereo not given) | -44.8% | -3.21%
O=C(C[C@H]1C[C@H](C(=O)N2CCOCC2)[C@@]2(CCC3CCCC3)c3[nH]c4ccc(Cl)cc4c3CCN2C1=O)NCCCn1ccnc1 | -4.01% | 2.48%
COC(C(=O)Nc1ccc(S(=O)(=O)Nc2ccc(C)c(C)c2)cc1)c1ccccc1 (stereo not given) | -8.72% | -12.5%
CC(C)N1C(=O)c2ccccc2N(Cc2ccccc2)S1(=O)=O | -4.94% | 1.81%
COc1ccc(Nc2nc(-c3cccs3)nc3ccccc23)cc1S(=O)(=O)N1CCOCC1 | -30.8% | -9.26%
CCCCCCn1nc(C(=O)OCC(=O)c2c(N)n(C)c(=O)n(C)c2=O)c2ccccc2c1=O | -6.84% | -3.36%
CCN(CC)S(=O)(=O)c1ccc(N2CCOCC2)c(NC(=O)c2cc(-c3ccccn3)nc3ccccc23)c1 | -32% | -1.24%
CCN1/C(=C2\C(=O)N(C)C(=S)N2c2ccccc2)C=Cc2ccccc21 | -4.3% | 2.2%
O=C(Nc1sc2c(c1C(=O)NCCCO)CCCC2)c1ccccc1 | -30.3% | -14.6%
Cc1csc(NC(=O)c2cc(-c3ccccc3)nc3ccccc23)n1 | 7.56% | 1.79%
COc1cccc(N2CC(NS(=O)(=O)c3cccnc3)CC2=O)c1 (stereo not given) | -40.7% | -8.11%
Cc1nn(-c2ccccc2)c(N2CCCC2)c1/C=N/NC(=O)c1cc(-c2cccnc2)nc2ccccc12 | -42.9% | -7.83%
